Where “and” joins values, the source holds several entries; their conditions need not be identical. Identical values can stand only once. Results filed as inconclusive are left out. For part of these data: Measured potencies and affinities stand elsewhere. More than one record can exist for a structure, and the calls need not agree. Calls of active or inactive are those of the source. Unless noted, the rule behind the calls is not given here.
Experiments:
[1] = antimalarial activity against Dd2 strain (AID 2302;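 active = growth inhibition above 50% at the single 2 µM test dose, taken to imply half-maximal potency below 2 µM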;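 note: 0% = DMSO untreated growth and 100% = chloroquine plus artemisinin killed control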); details: P. falciparum Dd2 in RBCs, LDH growth readout, 72 h; at 2 µM; stronger effect = higher value
[2] = HepG2 cytotoxicity, primary screen, cytotoxicity control for P. falciparum antimalarial project, cell-based, ATP luminescence (AID 2303;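 active = inhibition above 50%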;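 note: 0% = DMSO wells and 100% = digitonin-killed cells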); details: HepG2 viability, 24-48 h, at 10 µM, stronger effect = higher value
[3] = target: L-lactate dehydrogenase (Plasmodium falciparum (isolate CDC / Honduras)) (UniProt Q27743); assay: PfLDH activity inhibition – cell lysate, 3D7 strain, counter-screen for P. falciparum growth inhibition project (AID 2304);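 note: 0% = vehicle and 100% = reference inhibitor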; details: P. falciparum 3D7 crude extract, LDH APAD/NBT absorbance; at 2 µM; stronger effect = higher value
Sequence of L-lactate dehydrogenase (Plasmodium falciparum (isolate CDC / Honduras)) (Q27743 whole entry, looked up): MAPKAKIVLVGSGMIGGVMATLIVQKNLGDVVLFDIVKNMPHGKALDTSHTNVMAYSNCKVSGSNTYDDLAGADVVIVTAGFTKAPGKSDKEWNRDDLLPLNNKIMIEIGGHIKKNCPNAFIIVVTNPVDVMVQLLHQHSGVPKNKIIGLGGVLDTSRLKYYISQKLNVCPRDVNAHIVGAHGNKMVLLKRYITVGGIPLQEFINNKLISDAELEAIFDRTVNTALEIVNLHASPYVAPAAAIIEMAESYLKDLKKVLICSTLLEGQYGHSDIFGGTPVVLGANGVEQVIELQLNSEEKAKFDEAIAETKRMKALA

[4] = inhibition of 3D7 malaria parasite growth – strain 3D7 (AID 2306);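 note: 0% = DMSO wells and 100% = chloroquine plus artemisinin control wells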; details: P. falciparum 3D7 erythrocytic growth, LDH absorbance, 72 h; at 2 µM; stronger effect = higher value
[5] = liver-stage malaria parasite growth inhibition, primary screen, cell-based, HepG2, luciferase luminescence, HepG2 viability (AID 624349; in the data active = parasite load remaining mostly below about 12%, no sharp cut-off; inactive = mostly above about 10%;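 note: 100% = mean of DMSO negative control wells on the same plate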); details: P. berghei liver stage in HepG2, luciferase luminescence, concentration not given here; parasite load remaining: stronger effect = lower value; viability: measured here: HepG2 viability without parasites
[6] = target: Calcium-dependent protein kinase 1 (Plasmodium falciparum (isolate 3D7)) (UniProt P62344); assay: PfCDPK1 kinase inhibitors, biochemical, TCAMS library (AID 1159585; cut-off not given, nearly all actives have IC50 up to about 0.98 µM;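 note: inhibitors leave more ATP so luminescence rises with inhibition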); details: recombinant PfCDPK1, Kinase-Glo ATP depletion luminescence
Sequence of Calcium-dependent protein kinase 1 (Plasmodium falciparum (isolate 3D7)) (P62344 whole entry, looked up): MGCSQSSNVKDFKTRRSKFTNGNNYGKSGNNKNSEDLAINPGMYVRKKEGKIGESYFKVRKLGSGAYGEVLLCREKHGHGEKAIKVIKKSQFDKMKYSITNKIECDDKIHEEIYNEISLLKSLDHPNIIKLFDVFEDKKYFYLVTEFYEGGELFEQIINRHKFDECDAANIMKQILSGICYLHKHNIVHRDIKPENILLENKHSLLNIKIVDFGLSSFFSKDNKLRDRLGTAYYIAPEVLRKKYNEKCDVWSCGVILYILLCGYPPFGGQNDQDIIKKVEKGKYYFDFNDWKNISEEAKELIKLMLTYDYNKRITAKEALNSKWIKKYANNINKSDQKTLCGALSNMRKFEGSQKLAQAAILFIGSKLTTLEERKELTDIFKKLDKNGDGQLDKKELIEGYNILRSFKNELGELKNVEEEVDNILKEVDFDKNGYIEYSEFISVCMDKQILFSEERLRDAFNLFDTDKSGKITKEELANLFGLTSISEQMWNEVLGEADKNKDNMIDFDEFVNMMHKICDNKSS

[7] = target: Plasmodium falciparum protein kinase 6 (PK6, PF3D7_1337100) (UniProt Q8IDW1); assay: PfPK6 kinase inhibitors, biochemical, TCAMS library (AID 1159586); details: recombinant PfPK6, Kinase-Glo ATP depletion luminescence
Sequence of Plasmodium falciparum protein kinase 6 (PK6, PF3D7_1337100) (Q8IDW1 1-305): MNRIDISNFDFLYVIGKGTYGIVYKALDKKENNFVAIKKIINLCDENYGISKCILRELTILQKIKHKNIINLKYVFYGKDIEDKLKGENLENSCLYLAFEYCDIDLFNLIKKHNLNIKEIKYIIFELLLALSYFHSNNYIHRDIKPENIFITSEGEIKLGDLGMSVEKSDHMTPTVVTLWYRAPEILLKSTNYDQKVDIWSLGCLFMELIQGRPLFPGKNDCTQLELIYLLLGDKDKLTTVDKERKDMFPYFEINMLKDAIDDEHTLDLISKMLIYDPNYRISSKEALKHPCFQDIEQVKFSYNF

[8] = target: Protein kinase 7 (PK7), Plasmodium falciparum 3D7 (PF3D7_0213400) (UniProt Q7YTF7); assay: inhibition of Plasmodium PK7 catalytic activity – biochemical, TCAMS antimalarial set, Kinase-Glo luminescence (AID 1159587); details: recombinant PfPK7, Kinase-Glo ATP depletion luminescence
Sequence of Protein kinase 7 (PK7), Plasmodium falciparum 3D7 (PF3D7_0213400) (Q7YTF7 1-343): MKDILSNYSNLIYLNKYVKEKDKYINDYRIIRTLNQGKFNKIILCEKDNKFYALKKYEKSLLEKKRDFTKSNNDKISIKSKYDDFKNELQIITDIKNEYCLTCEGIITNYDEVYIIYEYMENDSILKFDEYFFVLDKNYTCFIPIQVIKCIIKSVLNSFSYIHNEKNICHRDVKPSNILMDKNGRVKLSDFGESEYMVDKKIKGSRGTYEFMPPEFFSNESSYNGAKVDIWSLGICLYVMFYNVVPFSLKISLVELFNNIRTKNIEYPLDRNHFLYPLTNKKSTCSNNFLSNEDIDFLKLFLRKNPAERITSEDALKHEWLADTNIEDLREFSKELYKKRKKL

[9] = target: Calcium-dependent protein kinase 4 (Plasmodium falciparum (isolate 3D7)) (UniProt Q8IBS5); assay: PfCDPK4 kinase inhibitors, biochemical, TCAMS library (AID 1159588; cut-off not given, nearly all actives have IC50 up to about 0.91 µM); details: recombinant PfCDPK4, Kinase-Glo ATP depletion luminescence
Sequence of Calcium-dependent protein kinase 4 (Plasmodium falciparum (isolate 3D7)) (Q8IBS5 whole entry, looked up): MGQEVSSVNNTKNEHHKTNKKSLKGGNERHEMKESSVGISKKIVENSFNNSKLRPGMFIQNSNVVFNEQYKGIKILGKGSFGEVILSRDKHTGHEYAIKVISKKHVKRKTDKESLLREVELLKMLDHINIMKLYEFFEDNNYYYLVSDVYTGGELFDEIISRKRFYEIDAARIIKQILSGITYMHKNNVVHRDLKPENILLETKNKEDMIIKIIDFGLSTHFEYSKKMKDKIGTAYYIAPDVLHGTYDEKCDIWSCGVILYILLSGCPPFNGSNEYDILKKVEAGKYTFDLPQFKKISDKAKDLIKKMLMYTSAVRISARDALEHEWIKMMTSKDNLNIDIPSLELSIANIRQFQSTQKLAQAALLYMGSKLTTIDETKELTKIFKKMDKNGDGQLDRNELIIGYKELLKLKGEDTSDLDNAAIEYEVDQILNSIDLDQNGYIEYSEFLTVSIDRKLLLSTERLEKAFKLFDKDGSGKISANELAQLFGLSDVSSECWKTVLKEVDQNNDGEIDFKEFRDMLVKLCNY

[10] = growth inhibition of DIPG glioma cells, dose response, cell-based, SU-DIPG-XVII, MIPE5.0, CellTiter-Glo, qHTS (AID 1347060; cut-off not given, nearly all actives have AC50 up to about 26 µM;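 for AC50: cells exposed to compound for 48 hours before viability readout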); details: SU-DIPG-XVII viability, CellTiter-Glo ATP luminescence
[11] = growth inhibition of DIPG glioma cells, dose response, cell-based, JHH-DIPG-1, MIPE4.0, CellTiter-Glo, qHTS (AID 1347062; cut-off not given, nearly all actives have AC50 up to about 27 µM;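 for AC50: cells exposed to compound for two days before readout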); details: JHH-DIPG-1 viability, CellTiter-Glo ATP luminescence
[12] = growth inhibition of DIPG glioma cells, dose response, cell-based, SU-DIPG-IV, MIPE4.0, CellTiter-Glo, qHTS (AID 1347063; cut-off not given, nearly all actives have AC50 up to about 30 µM;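 note: compound exposure lasted 48 hours before the viability readout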); details: SU-DIPG-IV viability, CellTiter-Glo ATP luminescence
[13] = growth inhibition of DIPG glioma cells, dose response, cell-based, SU-DIPG-XIII, MIPE5.0, CellTiter-Glo, qHTS (AID 1347064; cut-off not given, nearly all actives have AC50 up to about 23 µM;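 for AC50: cells exposed to compound for 48 hours before the viability read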); details: SU-DIPG-XIII viability, CellTiter-Glo ATP luminescence
[14] = viability loss in pontine glioma line – cell-based, SU-DIPG-XXV, MIPE5.0, CellTiter-Glo, qHTS, dose response (AID 1347065; cut-off not given, nearly all actives have AC50 up to about 26 µM;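 note: cells exposed to compound for 48 hours before ATP readout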); details: CellTiter-Glo ATP luminescence
[15] = SU-DIPG-VI glioma cell viability, MIPE4.0 library, CellTiter-Glo luminescence, qHTS (AID 1347066; cut-off not given, nearly all actives have AC50 up to about 30 µM;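 note: cells exposed to compound for 48 hours before readout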); details: CellTiter-Glo ATP luminescence
[16] = JHH-DIPG-1 glioma cell viability, MIPE5.0 library, CellTiter-Glo luminescence, qHTS (AID 1347067; cut-off not given, nearly all actives have AC50 up to about 26 µM;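 note: cells exposed to compound for 48 hours before readout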); details: JHH-DIPG-1 glioma viability, CellTiter-Glo ATP luminescence
[17] = SU-DIPG-XXV glioma cell viability, MIPE5.0 library, qHTS (AID 1347068; cut-off not given, nearly all actives have IC50 up to about 30 µM;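 for IC50: cells exposed to compound for 48 hours before viability readout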)
[18] = sensitizers of A549 cells to miR-34 induction, primary screen, imaging, A549 dox-inducible miR-34, nuclei and caspase counts (AID 1347080;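 active = compounds whose cell count with miR-34 switched on is under 0.7 times the count with it off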); details: A549 miR-34 inducible, Hoechst nuclei count, 48 h
[19] = survival rescue of mitochondrial mutant cells in low glucose, primary screen, MELAS cybrids, Rieske KO mouse fibroblasts, CellTiter-Glo (AID 1508586;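 active = mean z-score across replicates of 1.96 or higher in either the MELAS or the Rieske mutant cell line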;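 note: z relative to plate mean and SD of compound and empty wells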)
[20] = target: NAD(+) hydrolase SARM1 (Homo sapiens) (UniProt Q6SZW1); assay: SARM1 TIR NADase inhibitors, cell lysate, NAD-Glo luminescence (AID 1508614;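 active = compound whose remaining NAD level is above about 45 nM, limit read from the data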;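 note: higher remaining NAD means stronger inhibition of SARM1 NADase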); details: SAM-TIR HEK293T lysate NADase, at 1 µM, stronger effect = higher value
Sequence of NAD(+) hydrolase SARM1 (Homo sapiens) (Q6SZW1 whole entry, looked up, the tested form may be a part): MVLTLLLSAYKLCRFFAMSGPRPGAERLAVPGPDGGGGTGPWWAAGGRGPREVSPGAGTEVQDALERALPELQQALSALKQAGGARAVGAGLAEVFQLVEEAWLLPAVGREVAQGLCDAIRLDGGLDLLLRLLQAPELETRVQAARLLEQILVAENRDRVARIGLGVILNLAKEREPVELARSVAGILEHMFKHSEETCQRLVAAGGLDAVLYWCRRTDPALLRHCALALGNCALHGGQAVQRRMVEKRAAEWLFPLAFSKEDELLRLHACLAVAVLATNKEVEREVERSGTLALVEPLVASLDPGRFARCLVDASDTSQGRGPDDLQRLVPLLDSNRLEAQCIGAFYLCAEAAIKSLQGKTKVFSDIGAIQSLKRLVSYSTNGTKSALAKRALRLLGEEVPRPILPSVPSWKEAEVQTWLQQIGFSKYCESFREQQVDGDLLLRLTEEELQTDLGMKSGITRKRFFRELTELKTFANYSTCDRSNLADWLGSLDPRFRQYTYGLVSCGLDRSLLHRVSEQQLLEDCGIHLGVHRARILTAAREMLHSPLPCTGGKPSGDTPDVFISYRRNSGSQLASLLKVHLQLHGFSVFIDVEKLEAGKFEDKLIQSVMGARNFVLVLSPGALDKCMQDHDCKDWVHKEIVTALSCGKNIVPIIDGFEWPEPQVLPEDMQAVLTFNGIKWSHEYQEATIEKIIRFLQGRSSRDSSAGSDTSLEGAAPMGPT

[21] = target: Mitogen-activated protein kinase 7 (Homo sapiens) (UniProt Q13164); assay: ERK5 transactivation activators in reporter cells, primary screen, cell-based, HTS (AID 1508626;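 active = luciferase signal above three times the same-plate solvent-only control wells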;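 note: luciferase driven by Gal4-ERK5 fusion binding five Gal4 sites before minimal TATA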); details: HeLa Gal4-ERK5 transactivation, 18 h, at 5 µM, stronger effect = higher value
Sequence of Mitogen-activated protein kinase 7 (Homo sapiens) (Q13164 whole entry, looked up, the tested form may be a part): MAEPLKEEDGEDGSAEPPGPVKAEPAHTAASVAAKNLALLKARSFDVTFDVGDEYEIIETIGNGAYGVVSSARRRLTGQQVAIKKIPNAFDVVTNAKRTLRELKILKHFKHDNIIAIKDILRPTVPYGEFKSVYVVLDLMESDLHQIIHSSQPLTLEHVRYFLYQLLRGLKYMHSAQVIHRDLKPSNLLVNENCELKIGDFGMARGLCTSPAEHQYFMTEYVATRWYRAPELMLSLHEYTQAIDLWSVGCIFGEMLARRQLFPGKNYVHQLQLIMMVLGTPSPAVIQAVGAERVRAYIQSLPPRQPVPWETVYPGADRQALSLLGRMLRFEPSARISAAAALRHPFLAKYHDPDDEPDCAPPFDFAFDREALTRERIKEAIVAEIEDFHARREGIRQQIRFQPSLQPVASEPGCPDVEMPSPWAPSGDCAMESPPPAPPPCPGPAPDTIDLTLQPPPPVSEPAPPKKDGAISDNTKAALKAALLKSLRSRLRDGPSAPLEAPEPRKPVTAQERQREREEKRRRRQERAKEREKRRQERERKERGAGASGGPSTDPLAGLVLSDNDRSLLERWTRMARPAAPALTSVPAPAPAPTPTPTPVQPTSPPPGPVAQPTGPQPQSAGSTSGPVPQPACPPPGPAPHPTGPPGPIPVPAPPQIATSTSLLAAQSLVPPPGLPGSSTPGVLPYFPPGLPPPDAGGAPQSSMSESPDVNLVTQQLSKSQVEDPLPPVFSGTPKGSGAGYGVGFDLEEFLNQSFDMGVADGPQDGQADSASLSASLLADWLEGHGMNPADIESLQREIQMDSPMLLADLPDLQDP

[22] = viability rescue of complex I mutant cybrids, primary screen, cell-based, galactose medium, ATP luminescence (AID 1645843;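 active = z-score of at least 1.8 in each of two replicates, scored against plate mean and spread of sample wells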;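 note: positive z means more ATP and so rescue of galactose-driven cybrid death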); details: complex I mutant cybrid cells, 72 h, stronger effect = higher value
[23] = system: Aerobactin synthetase IucA (Klebsiella pneumoniae); assay: IucA aerobactin synthetase inhibitors, biochemical, Tocris library, absorbance (AID 1345561); details: purified IucA enzyme assay, absorbance (OD) read-out; stronger effect = lower value;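 tested at 8 µM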;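 note: 100% = enzyme without compound and 0% = no enzyme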
[24] = growth inhibition of DIPG glioma cells, dose response, cell-based, SU-DIPG-XIII, MIPE4.0, CellTiter-Glo, qHTS (AID 1347061; cut-off not given, nearly all actives have AC50 up to about 37 µM;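 note: cells exposed to compound for 48 hours before readout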); details: SU-DIPG-XIII viability, CellTiter-Glo ATP luminescence
[25] = circadian clock period modulators, cell-based, LOPAC library, luminescence reporter (AID 2774); details: circadian reporter cells, at 7 µM, actives lie on both sides;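 note: values are relative to mean of DMSO wells on each plate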
[26] = system: Hepatitis C virus NS3 helicase; assay: HCV NS3 helicase inhibitors, primary screen, biochemical, fluorescence polarization, LOPAC1280 library (AID 687035; in the data active = inhibition above about 37%); details: Purified HCV NS3 helicase, Cy5-dT15 ssDNA binding fluorescence polarization; stronger effect = higher value; concentration not given here
[27] = Cy5 fluorescence quenching or enhancement artefacts, artefact control for HCV NS3 helicase inhibitor project, biochemical, LOPAC1280 (AID 687037); details: Cy5-DNA-NS3h complex fluorescence interference counterscreen
[28] = stronger effect = lower value, cell number ratio, induced over uninduced
[29] = measured here: relative caspase fold change +Dox/-Dox
[30] = measured here: total cells with miR-34 induction, stronger effect = lower value
[31] = measured here: total cells without miR-34 induction
[32] = MELAS cybrid survival, CellTiter-Glo 48 h, stronger effect = higher value
[33] = Rieske KO mouse fibroblast survival, CellTiter-Glo 72 h

## C=C[C@H]1CN2CC[C@H]1C[C@H]2[C@H](O)c1ccnc2ccc(OC)cc12
[1]
  growth inhibition: 99% (active) and 22% (inactive) and 79% (active)
[2]
  inhibition: 13% (inactive) and -12% (inactive) and -6% (inactive)
[3]
  inhibition: -4% (inactive) and -7% (inactive)
[4]
  growth inhibition: 100% (active) and 97% (active) and 99% (active)
[5]
  parasite load remaining: 49.1% (inactive)
  viability: 193%
[6]
  outcome: inactive
[7]
  outcome: inactive
[8]
  outcome: inactive
[9]
  outcome: inactive
[10]
  outcome: inactive
[11]
  outcome: inactive
[12]
  outcome: inactive
[13]
  outcome: inactive
[14]
  outcome: inactive
[15]
  outcome: inactive
[16]
  outcome: inactive
[17]
  outcome: inactive
[18]; [28]
  fold change: 0.942 (inactive)
[18]; [29]
  fold change: 0.791
[18]; [30]
  cell count: 9260
[18]; [31]
  cell count: 9830
[19]; [32]
  z-score: -0.0548 (inactive)
[19]; [33]
  z-score: 1.17
[20]
  remaining NAD: 10 nM (inactive)
[21]
  luciferase signal: 140 AU (inactive)
[22]
  z-score: -0.735 (inactive)

## C[C@@H]1CN(c2nc(NCCc3ccc(O)cc3)nc(NCc3ccccc3-c3ccc(C(F)(F)F)cc3)n2)C[C@H](C)N1
[1]
  growth inhibition: 68% (active)
[2]
  inhibition: 24% (inactive)
[3]
  inhibition: 7% (inactive)
[4]
  growth inhibition: 100% (active)
[6]
  outcome: inactive
[7]
  outcome: inactive
[8]
  outcome: inactive
[9]
  outcome: inactive

## CCc1c(C)nc2nc(Cc3cccc(F)c3)nn2c1N1CCN(c2ccccn2)CC1
[1]
  growth inhibition: 98% (active)
[2]
  inhibition: -4% (inactive)
[3]
  inhibition: -1% (inactive)
[4]
  growth inhibition: 100% (active)
[6]
  outcome: inactive
[7]
  outcome: inactive
[8]
  outcome: inactive
[9]
  outcome: inactive

## O=C(Nc1cc(C(F)(F)F)cc(C(F)(F)F)c1)c1cc(Cl)ccc1O
[1]
  growth inhibition: 98% (active)
[2]
  inhibition: 84% (active)
[3]
  inhibition: 2% (inactive)
[4]
  growth inhibition: 90% (active)
[5]
  parasite load remaining: 0.02% (inactive)
  viability: 51.5%
[6]
  outcome: inactive
[7]
  outcome: inactive
[8]
  outcome: inactive
[9]
  outcome: inactive
[23]
  remaining activity: 120% (inactive)
[10]
  AC50: 1.32 µM (active)
[24]
  AC50: 0.59 µM (active)
[11]
  AC50: 1.87 µM (active)
[12]
  AC50: 1.48 µM (active)
[13]
  AC50: 1.86 µM (active)
[14]
  AC50: 1.32 µM (active)
[15]
  AC50: 0.209 µM (active)
[16]
  AC50: 1.48 µM (active)
[17]
  IC50: 2.63 µM (active)
[18]; [28]
  fold change: 0.989 (inactive) and 1.06 (inactive)
[18]; [29]
  fold change: 0.581 and 1.23
[18]; [30]
  cell count: 1480 and 1100
[18]; [31]
  cell count: 1500 and 1040
[19]; [32]
  z-score: 0.314 (inactive)
[19]; [33]
  z-score: -0.453
[22]
  z-score: -0.7 (inactive)

## Nc1nc(NCC2CCC(CNS(=O)(=O)c3cccc4ccccc34)CC2)nc2ccccc12 (stereo not given)
[1]
  growth inhibition: 42% (inactive)
[2]
  inhibition: 9% (inactive)
[3]
  inhibition: 7% (inactive)
[4]
  growth inhibition: 97% (active)
[6]
  outcome: inactive
[7]
  outcome: inactive
[8]
  outcome: inactive
[9]
  outcome: inactive
[23]
  remaining activity: 92.3% (inactive)
[18]; [28]
  fold change: 0.954 (inactive)
[18]; [29]
  fold change: 0.891
[18]; [30]
  cell count: 322
[18]; [31]
  cell count: 338
[22]
  z-score: -0.705 (inactive)

## OC(CN1CCN(c2cccc(Cl)c2)CC1)C(c1ccccc1)c1ccccc1 (stereo not given)
[1]
  growth inhibition: 4% (inactive)
[2]
  inhibition: -2% (inactive)
[3]
  inhibition: -2% (inactive)
[4]
  growth inhibition: 85% (active)
[25]
  period change: -0.085 h (inactive)
[26]
  inhibition: -4% (inactive)
[27]
  fluorescence ratio (interference): 0.9 (inactive)
[6]
  outcome: inactive
[7]
  outcome: inactive
[8]
  outcome: inactive
[9]
  outcome: inactive
[23]
  remaining activity: 112% (inactive)
[24]
  AC50: 23.5 µM (active)
[11]
  outcome: inactive
[18]; [28]
  fold change: 0.897 (inactive) and 1 (inactive)
[18]; [29]
  fold change: 0.676 and 0.73
[18]; [30]
  cell count: 8580 and 6630
[18]; [31]
  cell count: 9570 and 6630
[19]; [32]
  z-score: -0.304 (inactive)
[19]; [33]
  z-score: 0.565
[22]
  z-score: -0.82 (inactive)

Reference: PubChem BioAssay
